# Calls of active or inactive are those of the source. Unless noted, how the calls were made is not given here.
# Assays:
# [1] = HepG2 liver cancer cell viability effects, profiling panel, resazurin fluorescence, 24 h, PK04 Diversity Set (AID 1172); conditions: higher = more signal
# [2] = basal S. cerevisiae growth modulation, no modifier, primary screen, OD600, strain BY4716, 24 h, basal condition (AID 1173); conditions: OD600, 24 h, higher = more signal, called active from +8 up or from −8 down
# [3] = MM1S myeloma cell viability, profiling panel, resazurin fluorescence, basal, 24 h, PK04 Diversity Set (AID 1174); conditions: higher = more signal, called active from +8 up or from −8 down;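 further: MM1S multiple myeloma cell line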
# [4] = target: Dihydroorotate dehydrogenase (quinone), mitochondrial (Plasmodium falciparum (isolate 3D7)) (UniProt Q08210); experiment: PfDHODH enzyme inhibitors, primary screen, biochemical, C-terminal His tag, absorbance 600 nm (AID 1175); conditions: DCIP absorbance 600 nm, higher = more signal, called active from +8 up or from −8 down;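 further: recombinant parasite enzyme with a five histidine tag at its C terminus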
# Chain of Dihydroorotate dehydrogenase (quinone), mitochondrial (Plasmodium falciparum (isolate 3D7)) (Q08210 whole entry, looked up): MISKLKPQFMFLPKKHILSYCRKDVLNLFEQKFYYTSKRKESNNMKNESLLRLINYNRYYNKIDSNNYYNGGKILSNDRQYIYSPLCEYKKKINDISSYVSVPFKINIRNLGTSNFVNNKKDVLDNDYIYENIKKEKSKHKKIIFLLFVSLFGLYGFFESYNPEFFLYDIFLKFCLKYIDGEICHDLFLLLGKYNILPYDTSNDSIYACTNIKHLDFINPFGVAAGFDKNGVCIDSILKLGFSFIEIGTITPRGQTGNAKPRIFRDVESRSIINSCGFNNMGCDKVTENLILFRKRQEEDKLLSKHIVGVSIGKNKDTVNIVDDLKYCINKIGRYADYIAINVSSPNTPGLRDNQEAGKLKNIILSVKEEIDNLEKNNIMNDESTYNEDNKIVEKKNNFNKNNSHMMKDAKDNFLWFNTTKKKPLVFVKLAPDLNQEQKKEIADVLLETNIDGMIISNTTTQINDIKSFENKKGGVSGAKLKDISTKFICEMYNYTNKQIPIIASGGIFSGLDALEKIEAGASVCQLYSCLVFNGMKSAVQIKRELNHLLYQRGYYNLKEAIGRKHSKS
# [5] = P. aeruginosa biofilm formation inhibitors, primary screen, strain PAO1, LB-PBS medium, absorbance 600 nm (AID 1176); conditions: P. aeruginosa PAO1 growth/biofilm, A600, 12 h; higher = more signal
# [6] = S. cerevisiae RM11-1a growth modifiers, primary screen, strain RM11-1a, OD600, basal, 24 h (AID 1177); conditions: OD600, 24 h, higher = more signal, called active from +8 up or from −8 down;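 further: cultures grown under basal conditions with no added stressor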
# [7] = E. coli acrAB mutant growth effects, primary screen, E. coli filamentation inducers, strain DRC39, OD650, 24 h (AID 1178); conditions: higher = more signal, called active from +8 up or from −8 down;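 further: growth measured as culture turbidity by optical density at 650 nm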
# [8] = E. coli acrAB mutant growth effects, primary screen, E. coli filamentation inducers, strain DRC39, OD650, 48 h (AID 1179);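 further: screen aims at cell division blockers that make cells filament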; conditions: E. coli DRC39 delta-acrAB growth, higher = more signal, called active from +8 up or from −8 down
# [9] = RPMI8226 myeloma cell viability, profiling panel, resazurin fluorescence, basal, 24 h, PK04 Diversity Set (AID 1180); conditions: higher = more signal;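 further: RPMI8826 multiple myeloma cell line at 5000 cells per well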
# [10] = target: E3 ubiquitin-protein ligase XIAP (Homo sapiens) (UniProt P98170); experiment: XIAP binders, primary screen, biophysical, small-molecule microarray, fluorescence 635 nm (AID 1181); conditions: small-molecule microarray binding, higher = more signal;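 further: score merges 667 nm emission and signal to noise over triplicate slides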
# Chain of E3 ubiquitin-protein ligase XIAP (Homo sapiens) (P98170 whole entry, looked up): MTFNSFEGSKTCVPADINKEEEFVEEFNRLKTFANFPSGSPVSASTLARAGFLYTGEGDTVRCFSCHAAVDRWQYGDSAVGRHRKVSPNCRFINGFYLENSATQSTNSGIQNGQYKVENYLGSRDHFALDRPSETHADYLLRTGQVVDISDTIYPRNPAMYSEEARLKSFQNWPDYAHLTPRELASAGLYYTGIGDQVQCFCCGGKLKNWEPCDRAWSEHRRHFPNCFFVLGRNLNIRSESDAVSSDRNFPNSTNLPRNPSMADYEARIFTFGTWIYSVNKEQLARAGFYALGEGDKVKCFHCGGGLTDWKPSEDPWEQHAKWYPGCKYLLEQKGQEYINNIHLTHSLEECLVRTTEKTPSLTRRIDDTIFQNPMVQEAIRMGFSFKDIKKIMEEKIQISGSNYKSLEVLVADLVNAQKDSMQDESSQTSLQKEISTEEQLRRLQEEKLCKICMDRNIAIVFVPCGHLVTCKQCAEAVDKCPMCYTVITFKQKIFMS
# [11] = system: XIP peptide (Xip251-270) binding; experiment: small-molecule binders of XIP peptide, primary screen, biochemical, small-molecule microarray, fluorescence 635/667 nm, 0.1 µg/mL protein (AID 1182); conditions: fluorescent protein binding, 635 nm, higher = more signal, called active from +8 up or from −8 down
# [12] = system: XIP peptide (Xip251-270); experiment: small-molecule binders of XIP peptide, primary screen, biochemical, small-molecule microarray, fluorescence 635/667 nm, 0.5 µg/mL protein (AID 1183); conditions: small-molecule microarray binding, fluorescence 635 nm; higher = more signal
# [13] = Plasmodium falciparum growth inhibition, primary screen, strain 3D7, DAPI fluorescence, 100 nL (AID 1184);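 further: parasites grown inside human red blood cells in medium with human serum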; conditions: P. falciparum 3D7 growth, 3 d, higher = more signal
# [14] = target: Homeobox protein Hox-A13 (Mus musculus) (UniProt Q62424); experiment: inhibitors of HoxA13-DNA binding, primary screen, biochemical, fluorescence polarization, labeled oligonucleotide (AID 1185); conditions: 15 min, higher = more signal, called active from +8 up or from −8 down
# Chain of Homeobox protein Hox-A13 (Mus musculus) (Q62424 whole entry, looked up): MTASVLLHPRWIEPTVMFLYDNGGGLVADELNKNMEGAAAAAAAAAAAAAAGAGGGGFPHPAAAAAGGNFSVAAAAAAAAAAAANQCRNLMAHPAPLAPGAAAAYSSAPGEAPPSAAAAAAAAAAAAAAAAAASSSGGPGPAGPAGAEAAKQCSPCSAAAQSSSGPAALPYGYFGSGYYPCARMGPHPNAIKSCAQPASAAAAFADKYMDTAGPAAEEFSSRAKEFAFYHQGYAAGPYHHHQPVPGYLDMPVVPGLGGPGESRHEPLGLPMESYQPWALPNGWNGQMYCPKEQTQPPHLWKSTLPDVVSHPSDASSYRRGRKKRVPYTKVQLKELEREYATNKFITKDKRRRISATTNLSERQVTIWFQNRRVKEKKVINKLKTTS
# [15] = inhibitors of hydroxyurea-induced Chk1 phosphorylation, primary screen, imaging, HeLa, phospho-Chk1 antibody, percent positive cells (AID 1186); conditions: hydroxyurea-induced phospho-Chk1 immunofluorescence imaging, higher = more signal
# [16] = inhibitors of hydroxyurea-induced Chk1 phosphorylation, primary screen, imaging, HeLa, phospho-Chk1 nuclear intensity (AID 1187); conditions: hydroxyurea-induced phospho-Chk1 immunofluorescence imaging, higher = more signal
SMILES,z-score [1],z-score [2],z-score [3],composite z-score [4],z-score [5],z-score [6],z-score [7],z-score [8],z-score [9],composite z-score [10],composite z-score [11],composite z-score [12],z-score [13],z-score [14],z-score [15],z-score [16]
COCC1C2CC[C@H]3C(OCc4ccc(F)cc4C(F)(F)F)OC[C@]4(C)[C@H]3C2=C(CN4C(=O)OC(C)(C)C)[C@H](C)C1COC (some centres undefined),-0.422,0.236 (inactive),-0.481 (inactive),-0.908 (inactive),0.383 (inactive),-3.23 (inactive),-0.93 (inactive),0.25 (inactive),0.092,-0.122,1.84 (inactive),0.761,-1.06,-3 (inactive),-0.43 (inactive),-0.0765 (inactive)
COCCn1c(C(=O)N2CCCC2)cc2c1C[C@H]1CN(C(=O)c3ccccc3)[C@@](Cc3ccc(OC)cc3)(C(=O)OC)[C@@H]21,-0.818,-0.35 (inactive),-0.716 (inactive),-1.79 (inactive),0.576 (inactive),-0.944 (inactive),-0.0628 (inactive),0.763 (inactive),-0.939,0.232,0.541 (inactive),0.603,-1.55,-4.97 (inactive),-0.598 (inactive),-0.634 (inactive)
CN(C)CCCC[C@@H]1NC(=O)[C@@H]2C[C@H](C(=O)NCc3ccc(F)cc3)[C@H](c3cccc(OCCO)c3)N2C1=O,-0.487,-0.889 (inactive),0.0458 (inactive),-0.366 (inactive),0.199 (inactive),-0.889 (inactive),0.797 (inactive),0.83 (inactive),0.293,0.0808,0.658 (inactive),0.813,-0.459,-3.36 (inactive),0.445 (inactive),0.314 (inactive)
CO[C@H]1O[C@H](CO)[C@@H](OC(=O)Nc2ccc(C(F)(F)F)cc2)[C@H](OC(=O)Nc2ccccc2)[C@@H]1OC(=O)Nc1ccccc1,-0.5,-0.332 (inactive),-1.34 (inactive),-0.798 (inactive),0 (inactive),0.0212 (inactive),0.886 (inactive),-0.053 (inactive),-0.771,0.0468,0.384 (inactive),0.62,-0.0799,-5.23 (inactive),0.666 (inactive),0.389 (inactive)
O=C1OCCC=C[C@H]2OC34C=CCN(c5ccc6ccccc6c5)C(=O)[C@H]3N(CCCCCCO)C(=O)[C@@H]4C12 (some centres undefined),0.523,-0.546 (inactive),-0.0449 (inactive),0.401 (inactive),-0.497 (inactive),0.522 (inactive),0.982 (inactive),1.29 (inactive),0.868,-0.0953,-0.0517 (inactive),0.79,0.0888,-5.18 (inactive),0.183 (inactive),0.399 (inactive)
NC(=O)NCC#Cc1ccc2c(c1)[C@]1(C(=O)N2)[C@H](C(=O)NC[C@H](O)c2ccccc2)[C@H]2C(=O)O[C@H](c3ccccc3)[C@H](c3ccccc3)N2[C@@H]1c1ccccc1OCCO,0.217,0.328 (inactive),0.56 (inactive),0.833 (inactive),1.08 (inactive),0.915 (inactive),1.01 (inactive),0.0227 (inactive),0.225,0.0864,0.635 (inactive),0.799,-1.32,-3.41 (inactive),-0.228 (inactive),-0.374 (inactive)
COCCOC(=O)N1C(=O)[C@@]2(c3cc(C#CCC(C(=O)OC)C(=O)OC)ccc31)[C@H](c1ccccc1OCCO)N1[C@H](c3ccccc3)[C@H](c3ccccc3)OC(=O)[C@H]1[C@@H]2C(=O)Nc1nc2ccccc2s1,0.513,-0.561 (inactive),0.951 (inactive),-1.19 (inactive),3.41 (inactive),-0.929 (inactive),1.28 (inactive),1.76 (inactive),0.599,-0.0785,0.83 (inactive),0.862,-1.53,3.51 (inactive),-0.5 (inactive),-0.31 (inactive)
CCOC(=O)C1=C[C@@H](C(C)(C)C)N(S(=O)(=O)c2ccc(C)cc2)[C@H]1c1ccc(Cl)c(Cl)c1,-0.331,1.63 (inactive),-1.01 (inactive),0.89 (inactive),0.546 (inactive),1.26 (inactive),-0.723 (inactive),-0.398 (inactive),-2.92,-0.0351,-0.0073 (inactive),0.762,-1.96,-0.524 (inactive),-0.0683 (inactive),-0.633 (inactive)
O=c1cccc(-c2ccccc2)o1,0.123,-5.07 (inactive),0.0841 (inactive),-0.403 (inactive),0.421 (inactive),0.434 (inactive),-0.438 (inactive),0.0997 (inactive),-0.156,0.045,-0.724 (inactive),0.765,0.495,-1.85 (inactive),0.403 (inactive),0.0838 (inactive)

# Reference: PubChem BioAssay
